This is an account of results in ChEMBL document CHEMBL3433997, “St. Jude Leishmania screening dataset” (2016).

What all share (assay type): functional
The target in experiment [1] is Solute carrier family 2, facilitated glucose transporter member 1 (Homo sapiens) (UniProt P11166). As to the kind of experiment: ST_JUDE_LEISH: Cytotoxicity at 2uM final concentration against transgenic Leishmania Mexicana promastigotes LmGLUT1 that are glucose transport deficient and complemented with the human glucose transporter GLUT1. Activity is measured by DNA content using SYBR green in vitro.

For experiment [2], the target named is Hexose transporter 1 (Plasmodium falciparum) (UniProt O97467). The experiment is described as follows: ST_JUDE_LEISH: Cytotoxicity at 2uM final concentration against transgenic Leishmania Mexicana promastigotes LmPfHT that are glucose transport deficient and complemented with the Plasmodium falciparum hexose transporter. Activity is measured by DNA content using SYBR green in vitro.

Experiment [3] concerns the target Glucose transporter (Leishmania mexicana) (UniProt O61059). The experiment is described as follows: ST_JUDE_LEISH: Cytotoxicity at 2uM final concentration against transgenic Leishmania Mexicana promastigotes LmGT2 that are glucose transport deficient and complemented with the L. Mexicana glucose transporter 2. Activity is measured by DNA content using SYBR green in vitro.

Solute carrier family 2, facilitated glucose transporter member 1 (Homo sapiens), sequence (P11166 whole entry): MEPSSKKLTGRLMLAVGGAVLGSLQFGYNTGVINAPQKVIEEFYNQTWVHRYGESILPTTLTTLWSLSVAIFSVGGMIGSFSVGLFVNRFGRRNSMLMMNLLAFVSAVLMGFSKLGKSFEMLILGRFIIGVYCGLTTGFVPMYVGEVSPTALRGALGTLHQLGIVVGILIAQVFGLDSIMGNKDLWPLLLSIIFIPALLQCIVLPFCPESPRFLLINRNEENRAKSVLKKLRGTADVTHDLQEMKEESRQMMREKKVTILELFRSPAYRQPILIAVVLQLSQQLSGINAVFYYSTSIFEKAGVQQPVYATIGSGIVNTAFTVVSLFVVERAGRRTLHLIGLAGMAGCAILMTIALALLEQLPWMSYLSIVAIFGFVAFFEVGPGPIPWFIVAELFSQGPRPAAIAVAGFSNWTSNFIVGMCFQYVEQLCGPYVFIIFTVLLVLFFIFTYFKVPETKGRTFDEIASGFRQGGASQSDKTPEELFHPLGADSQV

Turning to `Cc1ccc(Cn2ncc(N3CCCNCC3)c(Cl)c2=O)cc1NC(=O)Nc1ccc(-c2ccccc2)cc1`, the inhibition in experiment [1] is 3.82%; in experiment [2] it was 4.05%; in experiment [3], 4.8%.

Take `Cc1cn(CC(=O)Nc2cccc(-c3cccc(-c4nc5cccc(C)c5[nH]4)c3)c2)c(=O)[nH]c1=O`: the inhibition in experiment [1] stood at 4.43%; in experiment [2], 3.47%; in experiment [3], 5.03%.

In the case of `O=C(/C=C/c1ccc(Cl)c(Cl)c1)NCCCCCN1CCC(C(=O)Nc2ccc3c(c2)OCO3)CC1`, the inhibition in experiment [1] came out at 6.29%; in experiment [2], 5.08%; in experiment [3] it was 5.17%.

Consider `CCCc1cn2c3c(cc(C(=O)N[C@@H](Cc4ccccc4)[C@H](O)CNC4CCCCC4)cc13)N(C)S(=O)(=O)CC2`, for which the figures for the inhibition in experiment [1], in experiment [2] and in experiment [3] were 1.94%, 2.85% and 1.49%, respectively.

Turning to `COc1cccc(C2CCN(CCN3CCC(NC(=O)c4ccc(-c5ccc(C#N)cc5)cc4)CC3)CC2)c1`, the inhibition in experiment [1] was -1.18%; in experiment [2] it was 0.31%; in experiment [3], 0.19%.

With `CNC(=O)c1ccccc1Nc1nc(Nc2ccc(N3CCOCC3)cc2)ncc1Cl`, the inhibition stood at 77.2% in experiment [1], 84.9% in experiment [2] and 74.6% in experiment [3].

Consider `COc1ccc(C2c3ccccc3-c3nc(N)nc(N)c3C2C)cc1` (stereo unspecified), for which the inhibition in experiment [1] was 3.13%; in experiment [2], 3.19%; in experiment [3], 0.31%.

Regarding `COc1cc2nc(NCc3ccc(S(N)(=O)=O)cc3)nc(Nc3ccc(Oc4ccccc4)cc3)c2cc1OC`, the inhibition in experiment [1] was found to be 4.15%; in experiment [2], 4.39%; in experiment [3] it was 3.67%.

Take `N=C(N)c1cc(Br)cc(NC(=O)Nc2cc(Br)cc(C(=N)N)c2)c1`: the results for the inhibition in experiment [1], in experiment [2] and in experiment [3] were 2.46%, 2.44% and 3.14%, respectively.

For `CN(C)CCN(C)Cc1ccc(-c2ccc(NC(=O)c3cccc(Cl)c3)cc2)cc1`, the inhibition in experiment [1] came out at 7.23%; in experiment [2], 6.44%; in experiment [3], 6.55%.

As for `Cc1cc(OCCN2CCCCC2)ccc1NC(=O)c1cccc2c(=O)n(Cc3ccc(Cl)cc3)cnc12`, the inhibition in experiment [1] amounted to 103%; in experiment [2], 104%; in experiment [3], 105%.

On to `COc1ccc(-c2ccnc(-c3cccc(-c4ccccn4)n3)c2)cc1`, for which the inhibition in experiment [1] came out at 7.03%; in experiment [2] it was 24.9%; in experiment [3] it was 2.98%.

Turning to `Cc1cccc2nc(-c3ccc(-c4cccc(CN5CCCCC5)c4)s3)[nH]c12`, the figures for the inhibition in experiment [1], in experiment [2] and in experiment [3] were 5.63%, 5.12% and 1.81%, respectively.

Turning to `CC(C)(C)NS(=O)(=O)c1cc(C(=O)N2CCC(CCN3CCC(O)(c4cccc(C(F)(F)F)c4)CC3)(c3cccc(F)c3)CC2)c(Cl)cc1F`, the inhibition in experiment [1] was 1.73%; in experiment [2], 1.52%; in experiment [3], -0.37%.

For the compound `CCOc1ccc2nc(C)cc(N/N=C/c3ccccc3[N+](=O)[O-])c2c1`, the inhibition in experiment [1] came to 33.1%; in experiment [2], 26.4%; in experiment [3], 33.9%.

Turning to `CCCOc1cc(OCCC)cc(-c2ccc(C(=O)Nc3ccc4ccc(C)nc4c3)c(=O)[nH]2)c1`, the inhibition in experiment [1] stood at 1.35%; in experiment [2], 0.78%; in experiment [3], 3.33%.

`COc1cc(-c2nc(-c3ccc([N+](=O)[O-])cc3)c(-c3ccccc3)[nH]2)cc(OC)c1O`: the values for the inhibition in experiment [1], in experiment [2] and in experiment [3] were 3.48%, 5.84% and 5.26%, respectively.

As to `COc1ccc(C(=O)Nc2ccc3nc(N4CCCCC4)cc(C)c3c2)cc1[N+](=O)[O-]`, the inhibition stood at 2.05% in experiment [1], 3.3% in experiment [2] and 2% in experiment [3].

Turning to `CNC(=O)COc1ccc(Nc2nnc(-c3ccc(C)c(S(=O)(=O)NCC4CCCO4)c3)c3ccccc23)cc1` (stereo unspecified), the results for the inhibition in experiment [1], in experiment [2] and in experiment [3] were 1.3%, 0.12% and -0.43%, respectively.

On to `Cc1noc(C)c1-c1cccc(CNCc2cccc(-c3cccc(-c4nc5cc(F)ccc5[nH]4)c3)c2)c1`, for which the inhibition is -2.23% in experiment [1], 5% in experiment [2] and 0.55% in experiment [3].

Consider `COc1cc(NC(=O)C(c2ccc(Cl)cc2)C(C)C)cc(OC)c1` (stereo unspecified), for which the inhibition in experiment [1] is 2.88%; in experiment [2] it was 2.55%; in experiment [3], 1.33%.

With `Cc1cc(N[C@@H](Cc2ccccc2)C(=O)Nc2ccccc2)nc(NCCN2CCCC2)n1`, the inhibition is -2.01% in experiment [1], -2.84% in experiment [2] and -2.29% in experiment [3].

Turning to `CC(C)NCc1cccc(-c2cccc(NC(=O)c3cccc(C#N)c3)c2)c1`, the figures for the inhibition in experiment [1], in experiment [2] and in experiment [3] were 5.22%, 4.93% and 5.23%, respectively.

`CO/C(=C\C=C\c1cc2cc(Cl)c(Cl)cc2[nH]1)C(=O)NCCCN1CCN(C2CCCCC2)CC1`: the inhibition in experiment [1] was 8.66%; in experiment [2], 5.7%; in experiment [3], 2.31%.

For the compound `CCN(CC)CCCCNc1cc(-c2[nH]c(-c3c(Cl)cccc3Cl)nc2-c2ccc3cc(OC)ccc3c2)ccn1`, the inhibition was 0.05% in experiment [1], -1.62% in experiment [2] and -0.83% in experiment [3].

In the case of `C=CCn1c(=N)c(C(=O)NC2CCCCC2)cc2c(=O)n3cccc(C)c3nc21`, the inhibition in experiment [1] amounted to 11.3%; in experiment [2], 15.2%; in experiment [3], 4.5%.

As to `Clc1ccc(OCCC2CCN(CCCCCCN3CCCCC3)CC2)cc1Cl`, the results for the inhibition in experiment [1], in experiment [2] and in experiment [3] were 10.8%, 4.99% and 17%, respectively.

`N#Cc1ccc(N/C(=N\c2ccc(-c3ccccc3)cc2)NCc2cccnc2)c(O)c1`: the inhibition in experiment [1] worked out at 6.14%; in experiment [2] it was 1.66%; in experiment [3] it was 5.44%.

On to `CC(CCc1ccccc1)NCC(O)c1cccc([N+](=O)[O-])c1` (stereo unspecified), for which the inhibition in experiment [1] is -0.26%; in experiment [2], -2.9%; in experiment [3] it was 1.35%.

Take `Oc1ccc(CNCC2CCN(CC3CCCCC3)CC2)cc1`: the values for the inhibition in experiment [1], in experiment [2] and in experiment [3] were 5.22%, 0.53% and 5.43%, respectively.

Take `CC(NC(C)c1cccc(Cl)c1)C(=O)Nc1cc(C(F)(F)F)ccc1N1CCOCC1` (stereo unspecified): the values for the inhibition in experiment [1], in experiment [2] and in experiment [3] were 0.88%, 0.48% and -9.9%, respectively.

Turning to `COc1ccc(CCN2CCC(NCc3cccc(N(C)C)c3)CC2)cc1`, the inhibition in experiment [1] is -2.94%; in experiment [2], 2.54%; in experiment [3], -1.51%.

For the compound `CN(CCC1CCN(C(=O)/C=C/c2ccc(Cl)c(Cl)c2)CC1)C1CCC(c2c[nH]c3ccccc23)CC1` (stereo unspecified), the figures for the inhibition in experiment [1], in experiment [2] and in experiment [3] were 7%, 8.06% and 3.97%, respectively.

With `COc1cc(CNCCCNc2nc(=O)c3sccc3[nH]2)c2[nH]cc(Cl)c2c1`, the inhibition in experiment [1] was 92.7%; in experiment [2], 96.7%; in experiment [3], 87.6%.

With `CCCCN1CCN(c2cc(NS(=O)(=O)c3ccc(C(=O)Nc4ccc(C(F)(F)F)cc4)cc3)ccc2OC)CC1`, the inhibition in experiment [1] amounted to 3.79%; in experiment [2], 5.5%; in experiment [3], 0.69%.

For the compound `COc1ccc2ncc(C#N)c(CCN3C4CCC3CC(NCc3ccc5c(n3)NC(=O)CS5)C4)c2c1` (stereo unspecified), the inhibition in experiment [1] amounted to 4.35%; in experiment [2] it was 4.33%; in experiment [3], 1.45%.

Turning to `COc1ccc2nc(C)cc(Nc3ccc(Oc4ccc5ccccc5c4Cl)c(Cl)c3)c2c1`, the inhibition in experiment [1] was found to be 13.7%; in experiment [2] it was 12.6%; in experiment [3], 8.39%.

For the compound `O=C(NCC1CCN(Cc2cccc(C(F)(F)F)c2)C1)c1cc(-c2cccc(Cl)c2)cs1` (stereo unspecified), the inhibition in experiment [1] was 1.83%; in experiment [2], 1.37%; in experiment [3], -3.57%.

As for `Cc1ccc(NS(=O)(=O)c2ccc(C(C)N3CCC(N4CCCCC4)CC3)cc2)cc1C` (stereo unspecified), the inhibition in experiment [1] is -2.42%; in experiment [2] it was -0.86%; in experiment [3], 0.73%.

For `Cc1cc(N2CCCC2)nc(Nc2ccc(NC(=O)Cc3ccccc3)cc2)n1`, the inhibition is 88.4% in experiment [1], 95.2% in experiment [2] and 72.3% in experiment [3].

For `Cc1cc(OCCCN2CCC(NS(=O)(=O)c3ccc(Cl)c(Cl)c3)CC2)c2ccccc2n1`, the inhibition amounted to 4.28% in experiment [1], 4.69% in experiment [2] and 4.76% in experiment [3].

Turning to `COc1ccccc1N(C)CCNc1cc(C)nc(Nc2ccc(C)cc2)n1`, the inhibition in experiment [1] is 8.84%; in experiment [2], 7.28%; in experiment [3], 1.83%.

Turning to `COc1cc(NCCCCCNc2cc(Cl)nc3ccccc23)nc2ccccc12`, the inhibition turned out to be 1.24% in experiment [1], 2.23% in experiment [2] and 2.29% in experiment [3].

On to `O=C(Nc1cccc(C(F)(F)F)c1)NC1CCN(c2ccnc3cc(Cl)ccc23)CC1`, for which the inhibition is 1.6% in experiment [1], 1.64% in experiment [2] and -1.47% in experiment [3].

Consider `Cc1ccc(-c2ccc(NC(=O)N3CCc4cc(Br)c(N5CCN(C)CC5)cc43)cc2)cn1`, for which the figures for the inhibition in experiment [1], in experiment [2] and in experiment [3] were 2.03%, 1.29% and 2.24%, respectively.

For the compound `CN1CCC=C(C(=O)NCC(C)(C)c2nc(-c3ccc(Cl)c(O)c3)c(-c3ccncc3)[nH]2)C1`, the inhibition is 6.76% in experiment [1], 9.88% in experiment [2] and 7.7% in experiment [3].

For the compound `COc1ccc2nccc([C@@H](O)CN3CCC(NCc4ccc5nnsc5c4)CC3)c2c1`, the inhibition is -1.03% in experiment [1], 0.44% in experiment [2] and -0.67% in experiment [3].

As for `Cc1nc2ccc(NC(=O)Nc3ccnc4ccc(C(F)(F)F)cc34)cc2o1`, the figures for the inhibition in experiment [1], in experiment [2] and in experiment [3] were 5.89%, 10.7% and 5.33%, respectively.

As to `CCCN/C=N/c1cc(-c2csc(NC(=N)N)n2)cc([N+](=O)[O-])c1`, the inhibition in experiment [1] was -0.32%; in experiment [2], -0.62%; in experiment [3], -2.26%.

As to `COc1ccccc1Cc1nc2ccccc2nc1SCC(=O)Nc1cccc(C(F)(F)F)c1`, the inhibition was 3.27% in experiment [1], 3.21% in experiment [2] and 1.7% in experiment [3].

`COc1ccc(NC(=O)NC2CCN(c3ccnc4cc(Cl)ccc34)C2)cc1` (stereo unspecified): the values for the inhibition in experiment [1], in experiment [2] and in experiment [3] were 4.89%, 2.85% and 1.86%, respectively.

For `COc1ccc2nccc([C@@H](O)CN3CCC(NC(=O)/C=C/c4cc(F)cc(NC(C)=O)c4)CC3)c2c1`, the inhibition in experiment [1] is 5.61%; in experiment [2], 2.3%; in experiment [3] it was -3.44%.

A word on the inhibition: it is the drop in the measured response relative to a control, in per cent.
